# The OligoGym collection
# Target: GIPC2
# Assay: pooled miR-30 sensor sort-seq; sequence = guide strand
# Settings: shRNA
# Further: reference of the scale not given here.
row,Sequence,sensor-assay potency score (higher = more potent)
1,TAACTTCTTAGCAACATCATAG,-1.26
2,TTAGGTTCTATTAACTTCATAG,-0.883
3,TTAACTTCTTAGCAACATCATA,-1.57
4,TATGAAATCTTCTAGTCCTAGT,-0.186
5,TTTATACACATTCACTTCTTTT,-1.24
6,TTACTTTGTCCTTTCCAGCTTC,-0.236
7,ATACACATGAAATTAAACCAGA,-0.735
8,TTAACTGAGTCAATAACACCAC,0.431
9,ATATGAAATCTTCTAGTCCTAG,-0.694
10,TTTCTCCTGATGACTTTCCAGC,-1.05
11,TAAAAGCATAGCCAACACCATT,-1.62
12,TAACTGAGTCAATAACACCACC,-0.972

# Target: GIP
# Assay: as above
# Settings: shRNA
row,Sequence,sensor-assay potency score (higher = more potent)
1,TAGCATGAGATCCAACAGGCAG,-0.668
2,TCACCTTAGCATGAGATCCAAC,-1.2
3,AAAGTCTTGTTGGTGAATCTTG,-0.684
4,TTGTTGGTGAATCTTGTCCATG,-1.48
5,TGATGTTGTGTTTCCAGTCATT,-1.13
6,AATACTGTAGTCACTGATGAAA,-1.63
7,TCTTGAATCAGCAAGTCCCGCA,-0.377
